Compound activity (PubChem)
Compounds with a hit are over-represented: about 19% of the library has one in this group of screens.
HT1080-NT tox: kills 2HG-producing HT-1080-NT fibrosarcoma cells. HT-1080-NT fibrosarcoma viability, CellTiter-Glo ATP luminescence, 48 h. Potency, µM (highest dose often 46.1 µM), without a hit: top-dose activity, negative = less viability, actives largely listed as cytotoxic. hit rate 1.6% among 360,000;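 further: NT is the 2HG producing partner of a matched IDH1 knockdown line; potency means the concentration at half of the fitted maximal effect; 0% = DMSO-treated cells and -100% = media-only wells without cells; nearly all actives have a fitted effect of over 55% in size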
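Toxicity toward the 2HG-producing NT line was scored as %Activity, normalised to DMSO and no-cell wells, from CellTiter-Glo luminescence after 48 hours' treatment.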
uPA generation: blocks generation of uPA at the cell surface. cell surface uPA generation assay, qHTS. AID 540303. hit rate 0.31% among 330,000. Potency, µM (titrated, usually from 38.3 µM), for inactives: at the top dose activity change, negative = inhibition, hits mostly inhibitors; active means well fitted inhibition curve with a large enough effect; inconclusive means small, poorly fitted or top-dose-only effect; inactive means no such curve, though single readings can be large or run the other way; tested in mouse RAW 264.7 cells; further: potency means the concentration at half of the fitted maximal effect; nearly all actives have a fitted effect of over 55% in size
DT40 TDP1 no CPT: qHTS for Inhibitors of human tyrosyl-DNA phosphodiesterase 1 (TDP1): qHTS in cells in absence of CPT. DT40 Tdp1-/- hTDP1 cells, no CPT, ATP luminescence, 48 h. Potency, µM (series often up to 46.2 µM), for the others: top-dose activity change, negative = growth inhibition, most hits filed as inhibitors. hit rate 15% among 420,000. AID 686978, 2013; further: potency means the concentration at half of the fitted maximal effect; nearly all actives have a fitted effect of over 55% in size
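Camptothecin absent (DMSO only). Human TDP1-complemented DT40 knockout cells, 400 cells/well, 37 °C for minimum 48 hr; ATP measured via CellTiter-Glo, 30 min dark incubation, luminescence.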
IL1B secr inh: blocks inflammasome-driven IL-1 beta release | THP-1 LPS/ATP IL-1B secretion, AlphaLISA, 16 h; hits give low values | activity change, % at 57.5 µM | hit rate 4.7% among 360,000 | AID 743279; in the data active means activity change below about -50%; inconclusive means mostly about -30% to -49%
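Secreted IL-1B measured by AlphaLISA bead assay after 16 h compound exposure of THP-1 cells; compounds (final up to 57.5 uM) added 1 h before LPS (250 ng/mL) and ATP (1.25 mM) stimulation; lower signal means less secretion.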
DT40 TDP1 CPT: DT40-hTDP1 cell growth loss with CPT; chicken DT40 Tdp1-/-;hTDP1 cells + 20 nM CPT, ATP luminescence, 48 h; Potency, µM (doses to about 46.2 µM), without a hit: at the highest dose activity change, negative = growth inhibition, hits mostly inhibitors; hit rate 12% among 420,000; AID 686979; further: potency means the concentration at half of the fitted maximal effect; nearly all actives have a fitted effect of over 55% in size
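Chicken DT40 Tdp1-/- cells complemented with human TDP1, 400 cells/well, exposed to compounds plus 20 nM camptothecin for at least 48 h at 37 C; viability read as ATP content by CellTiter-Glo luminescence.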
HT1080 IDH1KD tx: kills HT-1080 cells with IDH1 knockdown; HT-1080 IDH1 knockdown viability, ATP luminescence, 48 h; Potency, µM (series often up to 46.1 µM), without a hit: at the top dose activity, negative = toxicity, usual class: cytotoxic; hit rate 2% among 360,000;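 further: potency means the concentration at half of the fitted maximal effect; 0% = DMSO wells and -100% = cell-free medium wells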
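Cytotoxicity counter-line: IDH1KD HT-1080, 48 h, CellTiter-Glo. Curves classed by r2, magnitude and activity.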
* marks the source's active call; other numbers are inactive results; ? = inconclusive; . = no result given; [ ] = dose if it differs, or a comment. Unless noted, the call rests on the fitted dose curve; in most records, active means well fitted curve in the direction sought with a large enough effect; inconclusive means small, poorly fitted or top-dose-only effect, or another doubt; inactive means no such curve, though single readings can be large; an effect the other way counts as inactive or inconclusive. Unless noted, on the % scale 0 is the no-effect control and ±100 the full control effect.

SMILES	HT1080-NT tox	uPA generation	DT40 TDP1 no CPT	IL1B secr inh	DT40 TDP1 CPT	HT1080 IDH1KD tx
CCOc1ccc(C(=O)NCC(c2ccc3c(c2)OCO3)N2CCN(C)CC2)cc1 (configuration not stated)	.	.	1%	.	0%	.
Cc1ccc(O)c(NC(=O)c2cc([N+](=O)[O-])ccc2Cl)c1	-16%	.	21µM*	-97*	?	?
O=C(Nc1nnc(SCC(=O)N2CCCc3ccccc32)s1)c1ccccc1	0%	-17%	-8%	-12	14%	1%
Cc1nn(-c2ccccc2)c(C)c1C(=O)OC(C)C(=O)NC1CCCCC1 (configuration not stated)	21µM*	0%	10µM*	?	16µM*	-14%
CC1CCc2c(sc3ncnc(NS(=O)(=O)c4cccs4)c23)C1 (configuration not stated)	25%	-4%	-8%	19	-19%	12%
CCOC(=O)Cn1cc(C(=O)C(C)(C)C)c2ccccc21	15%	-2%	-15%	0	?	-2%
Cc1ccc(CCNC(=O)Cn2ccc3cc(S(=O)(=O)N4CCCC4)ccc32)cc1	-17%	0%	23µM*	21	?	-6%
NC(COCc1ccccc1)c1csc(Nc2ccccn2)n1 (configuration not stated)	4%	.	?	-4	26µM*	-5%
Cc1cc(OCCCC(=O)Nc2cccc(-n3cnnn3)c2)ccc1Cl	-1%	-16%	12µM*	-6	?	1%
COc1ccc(CCNC(=O)c2ccc3c(c2)nc2n3CCOC2)cc1OC	.	.	4%	.	3%	.
COc1ccc(NC(=O)C2(c3cccs3)CCOCC2)cc1	-1%	1%	3%	37	-2%	17%
CCNC(=O)CC1SC(=Nc2ccc(C)c([N+](=O)[O-])c2)N(C)C1=O (configuration not stated)	-3%	17%	?	7	-17%	-11%
CN1/C(=C\C(=O)c2ccco2)C(C)(C)c2ccccc21	?	-26%	3.7µM*	?	2.6µM*	10µM*
CCOc1ccc2c(c1)N(C(=O)CN1C(=O)CCC1=O)C(C)(C)C=C2C	10%	-3%	?	-15	?	10%
COc1cc(NC(=O)CSc2nc3c(C)ccc(C)c3cc2C)c(C(=O)O)cc1OC	5%	5%	0.37µM*	14	-7%	-3%
O=C1Nc2ccccc2N=C(c2ccc3c(c2)OCO3)C1N(C(=O)c1ccc2ccccc2c1)C1CC1 (configuration not stated)	?	.	21µM*	?	16µM*	?
COc1cccc(OC(=O)CSc2nnc(-c3ccc4c(c3)OCO4)o2)c1	.	.	-12%	.	-12%	.
O=C(/C=C/c1ccc(F)cc1)N1CCCc2ccccc21	-11%	-5%	18µM*	?	?	0%
C#CCNC(=O)C[C@@H]1C[C@@]2(C(=O)OCC)CCCC=C2N(Cc2ccc3c(c2)OCO3)C1=O	2%	.	-27%	3	-15%	-12%
Nc1c(C(=O)NCC2CCCO2)sc2nc3c(c(-c4ccco4)c12)CC/C3=C\c1ccco1 (configuration not stated)	-2%	1%	26µM*	-4	?	0%
Cc1ccccc1-n1nnnc1SCC(=O)c1c(N)n(C2CC2)c(=O)[nH]c1=O	-17%	-3%	?	21	?	-22%
c1ccc(-c2ccc3ccccc3n2)cc1	1%	-21%	-12%	4	5%	5%
COc1cc(-c2cc(OC)c3c(C)oc(C)c3c(=O)c2)ccc1OC(=O)c1ccccc1F	.	.	21µM*	.	8.2µM*	.
COC(=O)c1ccccc1-c1cc(C)cc2c1OC(CNC(=O)c1cc(C)n(C)n1)C2 (configuration not stated)	.	.	?	.	8%[9.04 µM]	.
Cc1ccc(NC(=O)CC2Sc3ccccc3NC2=O)c(C)c1 (configuration not stated)	.	.	23µM*	.	?	.
SMILES	HT1080-NT tox	uPA generation	DT40 TDP1 no CPT	IL1B secr inh	DT40 TDP1 CPT	HT1080 IDH1KD tx
CCOC(=O)C1(CCCc2ccccc2)CCN(C(=O)c2cncs2)CC1	-14%	-2%	23µM*	-23	18µM*	-24%
COc1ccc(C(=O)NCC(c2ccc3c(c2)OCO3)N2CCN(C)CC2)cc1OC (configuration not stated)	.	.	-10%	.	-13%	.
Cc1cccc(-c2nc3cc(NC(=O)COc4ccccc4F)ccc3o2)c1	.	.	-9%	.	-3%	.
C/C(CC(=O)NCc1ccco1)=N\NC(=O)c1ccc(Cl)cc1Cl	-2%	4%	-1%	17	14%	15%
CC(C)c1ccc(N(CC(=O)NC2CCCCC2)C(=O)CCC(=O)Nc2ccccn2)cc1	-6%	2%	?	12	?	-12%
CCOc1cc(-c2noc(N)c2C#N)cc(OCC)c1OCC	-27%	-2%	?	6	?	5%
CCOc1ccc(-c2nc(C#N)c(N3CCN(CC)CC3)o2)cc1	0%	2%	?	-14	?	0%
COc1ccc(CNC(=O)c2cn(Cc3ccccc3OC)c(=O)s2)cc1	-4%	.	-24%	-14	-30%	-4%
CCCOc1ccc([N+](=O)[O-])cc1C1NC(=S)NC(c2ccccc2)=C1C(=O)OCC (configuration not stated)	-16%	15%	21µM*	-29	?	-9%
COc1ccc2[nH]c(C)c(C(=O)CN3CCN(C/C=C/c4ccccc4)CC3)c2c1	-1%	-1%	?	?	18µM*	-1%
CC1CCN(CC(O)CN2c3ccccc3Sc3ccccc32)CC1 (configuration not stated)	-2%	-1%	18µM*	0	?	11%
COc1cccc(CN2CCOc3ccc(CN4C[C@@H](C)O[C@@H](C)C4)cc3C2)c1OC	.	.	-8%	.	-1%	.
O=C1Nc2cc(C(=O)NCCN3CCCCCC3)ccc2S/C1=C/c1ccccc1F	?	.	3.7µM*	-102*	7.3µM*	?
COc1ccccc1CN(C)C(=O)CN1CCN(CC(=O)Nc2ccccc2Cl)CC1	9%	-3%	23µM*	-13	23µM*	12%
COc1ccccc1CNC(=O)c1cc(S(=O)(=O)N2CCCC2)cn1C	11%	-1%	-16%	3	-20%	3%
COc1cc(Cl)c(S(=O)(=O)N2CCCC2)cc1Cl	-12%	-2%	?	7	-24%	-4%
